{"source": "PubChem BioAssay (NCATS)", "note": "Inconclusive results are not listed. Active and inactive are the calls of the source. Calls come from the whole dose curve; as a rule, active = well fitted inhibition curve with a large enough effect; inconclusive = small, poorly fitted or top-dose-only effect; inactive = flat fitted curve, though single readings scatter."}
{"tested_on": "Zika virus NS2B-NS3 protease", "assay": "Primary screen GU AMC qHTS for Zika virus inhibitors (AID 1347154);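 note: 0% = no-inhibitor control and -100% = no-enzyme control; nearly all actives have a fitted effect of over 70% in size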", "details": "Zika NS2B-NS3 unlinked protease, AMC fluorogenic substrate; series mostly up to 54.1 µM; activity change, negative = inhibition: at the top concentration", "method_in_brief": "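Fluorogenic AMC-substrate cleavage by noncovalent NS2B-NS3 protease complex (25 nM, pH 8.0 Tris buffer with Tween 20) followed for 15 minutes at room temperature (~20% conversion). Percent inhibition from ex340/em450 signal change, fitted by 4-parameter Hill equation.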"}
{"smiles": "Cc1c[nH]c(C=C2C(=O)Nc3ccccc32)c1CCC(=O)O", "activity change, negative = inhibition": "-16.6% (inactive)"}
{"smiles": "COc1ccc2cccc(CCNC(C)=O)c2c1", "activity change, negative = inhibition": "5.42% (inactive)"}
{"smiles": "Clc1cc(Cl)cc(CNc2ncncc2-c2ccc3c(c2)OCO3)c1", "activity change, negative = inhibition": "-4.82% (inactive)"}
{"smiles": "Cc1nc(N)sc1-c1ccnc(Nc2ccc(N3CCOCC3)cc2)n1", "activity change, negative = inhibition": "8.84% (inactive)"}
{"smiles": "O=C(CCN1CCN(C(=O)OCc2cc(Cl)cc(Cl)c2)CC1)c1ccc2[nH]c(=O)oc2c1", "activity change, negative = inhibition": "11.3% (inactive)"}
{"smiles": "C[C@H]1[C@H](NC(=O)C(=NOC(C)(C)C(=O)O)c2csc(N)n2)C(=O)N1S(=O)(=O)O", "activity change, negative = inhibition": "-2.1% (inactive)"}
{"smiles": "c1cc(-c2sc(-c3ccncc3)c(-c3ccncc3)c2-c2ccncc2)ccn1", "activity change, negative = inhibition": "-0.495% (inactive)"}
{"smiles": "O=C(O)c1ccccc1C(=O)Nc1ccc(-c2ccccc2)cc1", "activity change, negative = inhibition": "-3.21% (inactive)"}
{"smiles": "Cc1ccc(/C=N/NC(=O)c2ccccc2Oc2ccccc2)o1", "activity change, negative = inhibition": "-12.9% (inactive)"}
{"smiles": "Cc1ccccc1C(C(=O)NC1CCCCC1)N(C(=O)Cn1ccnc1C)c1cccc(F)c1", "note": "(configuration not stated)", "activity change, negative = inhibition": "-7.35% (inactive)"}
{"smiles": "CC(C)C(=O)Nc1ncc(-c2cc(C(F)F)nn2-c2c(Cl)cccc2Cl)s1", "activity change, negative = inhibition": "8.96% (inactive)"}
{"smiles": "C=C1C(=O)OC(CCCCCCCC)C1C(=O)O", "note": "(configuration not stated)", "activity change, negative = inhibition": "3.3% (inactive)"}
{"smiles": "O=C(N[C@@H](c1ccccc1)[C@@H]1CCCCN1)c1cccc(C(F)(F)F)c1Cl", "activity change, negative = inhibition": "-0.535% (inactive)"}
{"smiles": "CC=CCC=CCCC(=O)[C@H]1O[C@@H]1C(N)=O", "activity change, negative = inhibition": "4.44% (inactive)"}
{"smiles": "COc1cccc2c1CCCC2CCCN1CCN(C2CCCCC2)CC1", "note": "(configuration not stated)", "Potency": "inactive"}
{"smiles": "Cc1c(O)cccc1C(=O)N[C@@H](CSc1ccccc1)[C@H](O)CN1C[C@H]2CCCC[C@@H]2C[C@@H]1C(=O)NC(C)(C)C", "activity change, negative = inhibition": "-5.65% (inactive)"}
{"smiles": "CC(C)n1cnc2c(NCCCCCCNC(=O)OC(C)(C)C)nc(NCCO)nc21", "activity change, negative = inhibition": "-12.6% (inactive)"}
